HT1080-NT tox = kills 2HG-producing HT-1080-NT fibrosarcoma cells. HT-1080-NT fibrosarcoma viability, CellTiter-Glo ATP luminescence, 48 h. Potency, µM (doses to about 46.1 µM), without a hit: top-dose activity, negative = less viability, hits mostly cytotoxic. 1.6% of 360,000 active. AID 686970;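 note: NT is the 2HG producing partner of a matched IDH1 knockdown line; potency is the fitted concentration of half-maximal effect; 0% = DMSO-treated cells and -100% = media-only wells without cells; nearly all actives have a fitted effect of over 55% in size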
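Luminescent CellTiter-Glo readout after 48 hours of compound exposure at 37 degrees C defined viability of HT-1080-NT cells. Activity was normalized to DMSO wells and cell-free media wells; concentration-response curves were fitted and assigned curve classes.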
TDP1 cell CPT = growth inhibition of DT40 Tdp1-/-;hTDP1 cells with camptothecin (screen for TDP1 inhibitors). 12% of 420,000 active. chicken DT40 Tdp1-/-;hTDP1 cells + 20 nM CPT, ATP luminescence, 48 h. Potency, µM (top dose mostly 46.2 µM), without a hit: at the highest dose activity change, negative = growth inhibition, hits mostly inhibitors; note: potency is the fitted concentration of half-maximal effect; nearly all actives have a fitted effect of over 55% in size
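Chicken DT40 Tdp1-/- cells complemented with human TDP1, 400 cells/well, exposed to compounds plus 20 nM camptothecin for at least 48 h at 37 C; viability read as ATP content by CellTiter-Glo luminescence.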
IL-1B inflam inh = inflammasome signaling inhibition, IL-1 beta readout; THP-1 LPS/ATP IL-1B secretion, AlphaLISA, 16 h; active compounds read low; 4.7% of 360,000 active; activity change, % at 57.5 µM; in the data active = activity change below about -50%; inconclusive = mostly about -30% to -49%
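THP-1 cells pretreated 1 hr with compounds (up to 57.5 uM final), then stimulated with LPS (250 ng/mL final) plus ATP (1.25 mM final); secreted IL-1B measured by AlphaLISA after 16 hr, decreased signal indicating inhibition.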
HT1080 IDH1KD tx = HT-1080 IDH1 knockdown cell toxicity (counter line) | Potency, µM (doses to about 46.1 µM), without a hit: at the highest dose activity, negative = toxicity, hits mostly cytotoxic | HT-1080 IDH1 knockdown viability, ATP luminescence, 48 h | 2% of 360,000 active | AID 686971;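 note: potency is the fitted concentration of half-maximal effect; 0% = DMSO wells and -100% = cell-free medium wells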
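Knockdown cells (IDH1KD HT-1080) received compounds 2 h after plating at 750 cells/well and were kept 48 h at 37 °C in 5% FBS RPMI. A CellTiter-Glo luminescence read gave % activity for curve fitting.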
TDP1 cell noCPT = qHTS for Inhibitors of human tyrosyl-DNA phosphodiesterase 1 (TDP1): qHTS in cells in absence of CPT; Potency, µM (doses to about 46.2 µM), for the others: top-dose activity change, negative = growth inhibition, hits mostly inhibitors; AID 686978, 2013; 15% of 420,000 active; DT40 Tdp1-/- hTDP1 cells, no CPT, ATP luminescence, 48 h; note: potency is the fitted concentration of half-maximal effect; nearly all actives have a fitted effect of over 55% in size
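Seeded 400 DT40-hTDP1 cells/well (vehicle DMSO, no 20 nM CPT); pinned compounds; ≥48 hr at 37 °C; CellTiter-Glo luminescence as viability measure.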
An asterisk follows results filed as active; i = inactive; ? = inconclusive; nt = no result given; [ ] = remark or other dose. This is a sample that favours compounds with a hit; in the whole collection about 19% have one here. Unless noted, calls come from the whole dose curve; as a rule, active = well fitted curve in the direction sought with a large enough effect; inconclusive = small, poorly fitted or top-dose-only effect, or another doubt; inactive = no such curve, though single readings can be large; an effect the other way counts as inactive or inconclusive. Unless noted, % is set by controls: 0 for no effect and ±100 for the full control effect.

SMILES	HT1080-NT tox	TDP1 cell CPT	IL-1B inflam inh	HT1080 IDH1KD tx	TDP1 cell noCPT
CC(=O)Nc1ccc(/C=C2\CCc3ccccc3C2=O)cc1	23µM*	15%	-96*	?	-25%
O=C(c1ccc(C#CC2(O)CCCCC2)cc1)N1CCN(Cc2ccccc2)CC1	-19%	?	-11	-10%[9.24 µM]	?
CC(C)(C)OC(=O)C[C@@H]1C/C=C\C[C@@H](CC(=O)NCCO)C(=O)N[C@H](C(C)(C)C)COC1=O	13%	-1%	1	15%	1%
CCc1cccc2c1NC1(CCCC1)CC2C (stereo not drawn)	17%	?	34	-1%	21µM*
Cc1ccc2nc(Nc3nc(-c4ccccc4)cc(=O)[nH]3)nc(C)c2c1	15%	13µM*	?	14%	8.2µM*
Cc1ccccc1OCc1nc(-c2ccc(NC(=O)c3ccco3)cc2)no1	-14%	?	0	-20%	23µM*
O=C(NC(c1ccc(-c2ccccc2)cc1)c1cnccn1)C1CCN(Cc2cccc(C(F)(F)F)c2)CC1 (stereo not drawn)	-92%	26µM*	-63*	?	18µM*
O=C(O)CCn1ccc2cc(S(=O)(=O)N3CCCCCC3)ccc21	-4%	-10%	8	-5%	14%
COC(=O)c1ccccc1Oc1nc(Cl)cc(OC)n1	8%	18µM*	19	1%	26µM*
COc1ccc(-n2cnnc2SCC(=O)c2cc(C)n(Cc3cccs3)c2C)cc1	-4%	-9%	-65*	1%	-11%
CCCCOc1ccc(S(=O)(=O)N2CCN(c3ccc(N4CCN(CC)CC4)nn3)CC2)cc1	3%	?	2	11%	?
Cn1ccnc1C(=O)c1ccc(S(=O)(=O)N2CCCC2)cc1	4%	-6%	0	15%	9%
Clc1ccc(-c2csc(Nc3ccccc3)[n+]2Cc2ccco2)c(Cl)c1	-2%	?	-8	?	23µM*
CN=C1S/C(=C\c2cc(C)n(-c3ccccc3F)c2C)C(=O)N1C	3%	15µM*	-22	0%	23µM*
CC(=O)Nc1cccc2ccc(O)cc12	5%	-1%	-10	6%	-8%
C[C@H](CO)N1C[C@H](C)[C@H](CN(C)Cc2ccncc2)OCc2ccccc2-c2c(n(C)c3ccccc23)C1=O	-2%	26µM*	18	-2%	16µM*
COc1ccccc1C(C)NC(=O)c1ccc(S(=O)(=O)NCc2ccco2)cc1 (stereo not drawn)	2%	-15%	-9	-7%	-27%
CCNC(=O)c1c(NC(=O)Cc2coc3ccc(CC)cc23)sc2c1CCCC2	nt	-18%	nt	nt	-7%
Cc1ccc(NC(=O)CCN2C(=O)c3ccccc3Sc3ncccc32)cc1	-1%	16µM*	23	-15%	16µM*
CC1CCc2cc(F)ccc2N1C(=O)c1cccnc1 (stereo not drawn)	5%	-19%	33	-6%	?
CCCOc1cccc(NC(=O)c2c(-c3ccccc3Cl)noc2C)c1	nt	9.2µM*	nt	nt	8.2µM*
Cc1ccc(-n2cccc2/C=C2/C(=N)N3C(=NC2=O)SN=C3S(C)(=O)=O)cc1	-5%	19%	-15	8%	-1%
CCOc1cc(/C=C2\SC(=NC)N(C)C2=O)cc(Cl)c1OC(C)=O	-4%	?	3	-11%	?
COc1ccc(-c2noc(-c3ccc4c(c3)OCO4)n2)cc1	29%	-10%	2	21%	-11%
Cn1c(=O)c2c(nc(N3CCCCC3)n2CC(O)COc2ccccc2)n(C)c1=O (stereo not drawn)	2%	?	13	2%	16µM*
SMILES	HT1080-NT tox	TDP1 cell CPT	IL-1B inflam inh	HT1080 IDH1KD tx	TDP1 cell noCPT
N[C@H](Cc1cnc[nH]1)C(=O)O	nt	-14%	nt	nt	-7%
CN(C)C1=NC[C@H](Cc2ccccc2)N1CCC1CCCC1	-14%	21µM*	-4	-14%	?
CCC1CN(C(=O)C2CCN(S(=O)(=O)c3c(C)noc3/C=C/c3ccc(C)cc3)CC2)c2cc(C)ccc2O1 (stereo not drawn)	nt	-28%	nt	nt	1%
Cc1noc(C)c1CSc1nc2ccccc2s1	1%	?	-1	-1%	?
CN1CCN(c2ccc([N+](=O)[O-])cc2NC(=O)c2ccccc2)CC1	2%	-21%	-11	3%	-12%
COCCNc1nc(NCCOc2ccccc2)c2sc(-c3ccccc3)cc2n1	15µM*	16µM*	-107*	23µM*	15µM*
CNc1ccc(/C=C/C(=O)c2ccc3c(c2)OCCO3)cc1[N+](=O)[O-]	-24%	?	-1	-21%	?
O=C(Nc1ncc(Cc2ccc(SC(F)F)cc2)s1)c1ccccc1	4.6µM*	2.9µM*	-6	6.5µM*	2.3µM*
CCOC(=O)C1(CC2CCCCO2)CCN(S(=O)(=O)c2cc(C)cs2)CC1 (stereo not drawn)	-9%	?	20	-15%	?
Cc1ncc2c(c1CNC(=O)c1cncs1)CCN(C(=O)c1cccc(-c3cccc(F)c3)c1)C2	nt	0%	nt	nt	-19%
N#CCSc1ccc2nc(-c3ccccc3)cn2n1	7%	4%	7	-2%	-13%
O=C(NCc1n[nH]c(=S)n1-c1ccc(Br)cc1)c1ccc(S(=O)(=O)N2CCCCC2)cc1	2%	7%	15	-4%	-14%
Cc1cccc(N2CCN(C(=O)CCCn3ncn4c(cc5occc54)c3=O)CC2)c1C	nt	?	nt	nt	26µM*
O=C(NN=C1CCCC1)c1ccc(Cl)cc1	-5%	14%	-6	0%	-18%
CCOC(=O)C(NCCCCl)c1ccccc1 (stereo not drawn)	18%	13%	18	22%	4%
O=C(Nc1ccc2c(c1)OCO2)c1cc(C2CCCCN2S(=O)(=O)c2ccccc2)on1 (stereo not drawn)	-13%	16µM*	-25	-1%	?
O=C(CN(C(=O)c1csnn1)c1cccc2c1CCCC2)NCc1ccccc1	6%	3%	-2	-4%	-9%
O=[N+]([O-])c1ccccc1CCc1cnc(Cl)s1	?	-19%	26	4%	9%

Screening results (PubChem)
